# Experimental data: the supplement of paper PMC6522484
# ± gives the standard deviation of the averaged measurements.
# Legend:
# DLD1 [1] = assay: cell viability (CellTiter-Glo) relative to plate median (fraction of plate median); higher = more viable cells; conditions: 5 µM; treatment time 24 h; reporter: 7TFP
# In short: (§1)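 On parallel plates, a Tecan F500 reader recorded either firefly luciferase or CellTiterGlo luminescence. The plates held colorectal cancer cells stably transduced with lentiviral TCF/Wnt firefly luciferase reporters (7TFP or TCF4/Wnt), seeded in 384-well format and treated 24 h later with library compounds at a final 5 µM for 24 h. Per-well signals were normalised to the plate median (webcellHTS2, additive, no log transformation), and two independent replicates were averaged.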
# HCT116 = assay: as above; conditions: 5 µM; treatment time 24 h; reporter: TCF4/Wnt
# In short: as §1
# SW480 [2] = assay: as above; conditions: 5 µM; treatment time 24 h; reporter: 7TFP
# In short: as §1
# DLD1 [3] = assay: TCF/Wnt firefly luciferase reporter signal relative to plate median (fraction of plate median); higher = higher Wnt reporter signal; conditions: 5 µM; treatment time 24 h; reporter: 7TFP
# In short: as §1
# SW480 [4] = assay: as above; conditions: 5 µM; treatment time 24 h; reporter: 7TFP
# In short: as §1
Compound,cell viability (DLD1 [1]),cell viability (HCT116),cell viability (SW480 [2]),TCF/Wnt firefly luciferase reporter signal (DLD1 [3]),TCF/Wnt firefly luciferase reporter signal (SW480 [4])
COC(=O)CC[C@@H](C)[C@H]1CC[C@H]2[C@@H]3CC[C@@H]4C[C@H](O)CC[C@]4(C)[C@H]3C[C@H](O)[C@]12C,0.964 ± 0.065,1.02 ± 0.097,0.944 ± 0.018,0.955 ± 0.079,0.875 ± 0.061
O=C(O)/C=C(\CC(=O)O)C(=O)O,1.05 ± 0.014,0.98 ± 0.018,1 ± 0.011,1.11 ± 0.035,0.978 ± 0.059
CC(C)[C@H](NC(=O)[C@H](Cc1ccc(O)cc1)NC(=O)[C@@H](NC(=O)C(F)(F)F)C(C)C)C(=O)O,0.957 ± 0.028,0.94 ± 0.021,0.969 ± 0.025,0.842 ± 0.12,0.845 ± 0.035
CCCc1nc(C(C)(C)O)c(C(=O)OCc2oc(=O)oc2C)n1Cc1ccc(-c2ccccc2-c2nnn[nH]2)cc1,0.99 ± 0.015,0.978 ± 0.045,1.01 ± 0.047,1.11 ± 0.11,1.11 ± 0.042
NCCc1c[nH]cn1,1.06 ± 0.028,1.02 ± 0.021,1.04 ± 0.062,1.12,1.06 ± 0.014
CC(C)=CCC[C@](C)(O)C1CC=C(C)CC1 (stereo not given in full),1.04 ± 0.063,0.973 ± 0.081,1.1 ± 0.085,1.03 ± 0.014,0.996 ± 0.076
O=C(O)c1c[nH]c2ccccc12 [Indole-3-carboxylic acid],0.977 ± 0.011,0.868 ± 0.083,0.9405 ± 0.005,0.83 ± 0.12,0.968 ± 0.21
O=c1ccc2ccccc2o1,0.985 ± 0.11,1.01 ± 0.029,0.976 ± 0.014,1.09 ± 0.014,0.984 ± 0.018
CC(=O)Oc1cc(C)c2c(c1C(OC(C)=O)OC(C)=O)Oc1c(c(C)c(OC(C)=O)c3c1C(OC(C)=O)OC3=O)OC2=O (stereo not given),0.969 ± 0.044,0.975 ± 0.025,0.943 ± 0.064,0.993 ± 0.081,1.18 ± 0.099
COc1ccc(-c2oc3cc(O[C@@H]4O[C@H](CO)[C@@H](O)[C@H](O)[C@H]4O)c(OC)c(O)c3c(=O)c2OC)cc1O,1.05 ± 0.057,1.19 ± 0.17,1,1.05 ± 0.035,1.02 ± 0.11
CC(C(=O)O)c1ccc(-c2ccccc2)c(F)c1 (stereo not given),1.09 ± 0.11,1.11 ± 0.078,1.04,1.07 ± 0.014,1.02 ± 0.035
COC(=O)C[C@H]1C(C)(C)C(=O)[C@@H]2CC3C4=CC(=O)O[C@@H](c5ccoc5)[C@]4(C)CC[C@@H]3[C@@]1(C)C2=O (stereo not given in full),0.924 ± 0.0042,1.01 ± 0.06,0.957 ± 0.03,1.04 ± 0.014,0.866 ± 0.062
COc1ccc2cc([C@H](C)CO)ccc2c1,0.939 ± 0.0028,0.862 ± 0.17,0.9375 ± 0.0021,1.11 ± 0.035,1.04 ± 0.05
O=C(Oc1cc(O)cc2c1C[C@@H](OC(=O)c1cc(O)c(O)c(O)c1)[C@@H](c1cc(O)c(O)c(O)c1)O2)c1cc(O)c(O)c(O)c1,1.06 ± 0.028,1.1 ± 0.12,1.04 ± 0.021,0.89 ± 0.0071,0.951 ± 0.048
CC1(C)O[C@@H]2C[C@H]3[C@@H]4C[C@H](F)C5=CC(=O)C=C[C@]5(C)[C@@]4(F)[C@@H](O)C[C@]3(C)[C@]2(C(=O)CO)O1,0.955 ± 0.11,1 ± 0.093,0.975 ± 0.05,0.974 ± 0.032,0.944 ± 0.038
COc1ccc2c(=O)c(CC(=O)O)coc2c1,0.968 ± 0.059,0.984 ± 0.08,0.968 ± 0.012,1 ± 0.021,0.985 ± 0.092
Cc1cc(=O)c2c(O)cc(O)c(C)c2o1,0.906 ± 0.061,0.873 ± 0.034,0.9105 ± 0.0035,1.25 ± 0.26,1.02 ± 0.039
CC(=O)N[C@@H](Cc1c[nH]c2ccccc12)C(N)=O,1.07 ± 0.11,0.831 ± 0.1,1.07 ± 0.028,1.04 ± 0.18,0.891 ± 0.061
COc1cc(NS(=O)(=O)c2ccc(N)cc2)ncn1,0.88 ± 0.0092,0.9455 ± 0.005,0.931 ± 0.037,0.99 ± 0.028,0.941 ± 0.028
CC(=O)NS(=O)(=O)c1ccc(NC(=O)c2ccccc2C(=O)O)cc1,0.946 ± 0.047,0.905 ± 0.13,0.93 ± 0.035,1.04 ± 0.057,1.1 ± 0.042
COC(=O)c1cc(O)c(=O)c2c(O)c(O)ccc2c1,0.982 ± 0.096,0.8955 ± 0.0021,0.997 ± 0.033,0.785 ± 0.037,0.951 ± 0.11
O=C1[C@H](CC[C@H](O)c2ccc(F)cc2)[C@@H](c2ccc(O)cc2)N1c1ccc(F)cc1,0.828 ± 0.15,1.01 ± 0.063,0.961 ± 0.084,0.952 ± 0.17,0.919 ± 0.11
CO[C@@]1(NC(=O)Cc2cccs2)C(=O)N2C(C(=O)O)=C(COC(N)=O)CS[C@@H]21,1.06 ± 0.078,1.08 ± 0.2,0.968 ± 0.023,1.07 ± 0.11,0.887 ± 0.021
O=c1c(O)c(-c2ccccc2)oc2ccccc12,0.992 ± 0.026,0.961 ± 0.069,1 ± 0.027,1.1 ± 0.16,0.977 ± 0.1
"COC(=O)C[C@H]1C(C)(C)[C@@H](O)[C@@H]2CC3=C4CC(O)O[C@@H](c5ccoc5)[C@]4(C)CCC3[C@@]1(C)C2=O (stereo partly drawn) [3,16-DIDEOXYMEXICANOLIDE-3beta-DIOL]",1.1 ± 0.085,1.04 ± 0.042,1.035 ± 0.0071,1.02 ± 0.15,0.896 ± 0.076
C[C@@H]1C[C@H]2[C@@H]3CCC4=CC(=O)C=C[C@]4(C)[C@@]3(F)[C@@H](O)C[C@]2(C)[C@@]1(O)C(=O)COP(=O)(O)O,1.03 ± 0.052,1.02 ± 0.075,1.01 ± 0.093,0.954 ± 0.065,0.906 ± 0.0014
CC1=CC2C(C(C)C)CCC(C)(O)C2CC1 (stereo not given),0.97 ± 0.036,0.929 ± 0.011,0.969 ± 0.013,1.02 ± 0.11,0.957 ± 0.025
Oc1ccc2c(c1)O[C@H](c1ccc(O)c(O)c1)[C@@H](O)C2,1.07 ± 0.014,1.04 ± 0.028,1.05 ± 0.096,0.926 ± 0.058,0.9675 ± 0.005
